Results on 30 molecules are retold here after PubChem BioAssay (Tox21).

Several values for one entry are separate records, joined by “and”; a condition that tells them apart may be missing. Equal entries are not always repeated. Inconclusive results are not listed. A call without a number means that no potency is given here. Some structures have more than one record in an assay (separate samples or runs), and their calls can disagree. Activity calls are given as the source filed them. Unless noted, the call rests on the fitted dose curve.

Sequence of Estrogen receptor (Homo sapiens) (P03372 whole entry, looked up): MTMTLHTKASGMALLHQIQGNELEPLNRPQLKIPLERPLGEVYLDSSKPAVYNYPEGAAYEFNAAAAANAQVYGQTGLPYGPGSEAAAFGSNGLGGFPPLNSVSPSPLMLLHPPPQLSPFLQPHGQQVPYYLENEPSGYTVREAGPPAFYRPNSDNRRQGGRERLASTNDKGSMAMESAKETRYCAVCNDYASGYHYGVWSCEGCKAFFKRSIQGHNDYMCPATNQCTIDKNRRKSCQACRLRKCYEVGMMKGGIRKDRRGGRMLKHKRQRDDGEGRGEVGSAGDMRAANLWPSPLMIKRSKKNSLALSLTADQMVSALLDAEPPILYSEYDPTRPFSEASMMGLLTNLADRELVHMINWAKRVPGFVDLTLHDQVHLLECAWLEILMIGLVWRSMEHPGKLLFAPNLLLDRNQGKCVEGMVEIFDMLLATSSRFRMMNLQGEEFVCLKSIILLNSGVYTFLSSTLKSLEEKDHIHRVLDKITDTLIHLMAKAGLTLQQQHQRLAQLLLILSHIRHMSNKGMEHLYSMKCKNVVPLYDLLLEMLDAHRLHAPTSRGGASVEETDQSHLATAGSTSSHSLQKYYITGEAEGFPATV

System in one assay: not listed separately
Briefly: qHTS assay to identify small molecule agonists of the estrogen receptor beta (ER-beta) signaling pathway - cell viability counter screen (AID 1259380; active means well fitted curve in the direction sought with a large enough effect in the repeat runs; an effect the other way counts as inactive or inconclusive; further: nearly all actives have a fitted effect of over 30% in size; further: potency means the concentration at half of the fitted maximal effect). To be noted: ER-beta-bla HEK293T viability, CellTiter-Glo luminescence, 16 h; series mostly up to 92.4 µM. The method in brief:
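ER-beta-UAS-bla HEK293T cells in medium with 2% charcoal-stripped FBS, pre-incubated 6 hr, then treated 16 hr at 37C. Cytotoxicity read in the same wells by CellTiter-Glo luminescence after 30 min at room temperature.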
(Quantitative high-throughput screening tests each substance at several concentrations.)
Turning to `N[C@@H](Cc1c[nH]c2ccc(O)cc12)C(=O)O`, the Potency result was “inactive”.

`COC(=O)C1CCC(C(=O)OC)CC1` (configuration not stated): the Potency result was “inactive”.

Consider `CCCCCCCCCCCCCCCCCC(=O)OCC(O)CO` (configuration not stated), for which the Potency result was “inactive”.

Take `COC(=O)c1ccc(C=O)cc1`: the Potency result was “inactive”.

Consider `CCCCOC(=O)CCCCCCCCC(=O)OCCCC`, for which the Potency entry was “inactive”.

Consider `O=C(O)CN(CC(=O)O)CC(=O)O`, for which the Potency result is “inactive”.

Take `CC1=NN(c2ccccc2)C(=O)C1`: the Potency result is “inactive”.

On to `CC(=O)CCC(C)C`, for which the Potency entry is “inactive”.

In the case of `CC(C)(C)NCC(O)c1ccc(O)c(CO)c1` (configuration not stated), the Potency entry was “inactive”.

Consider `Cc1cnc(NC(=O)C2=C(O)c3ccccc3S(=O)(=O)N2C)s1`, for which the Potency result was “inactive”.

Take `C[C@]12C=CC(=O)C=C1CC[C@@H]1[C@@H]2C(=O)C[C@@]2(C)[C@H]1CC[C@]2(O)C(=O)CO`: the Potency result was “inactive”.

As for `CN(C)C=O`, the Potency entry was “inactive”.

Take `Cc1cccc2ccccc12`: the Potency result was “inactive”.

For the molecule `CC(C)(C)CC(C)(C)c1ccc(O)c(-n2nc3ccccc3n2)c1`, the Potency was 27.7 µM (active).

Take `OCCCc1ccccc1`: the Potency entry is “inactive”.

System in the next assay: not listed separately
In words: qHTS assay to identify small molecule antagonists of the estrogen receptor beta (ER-beta) signaling pathway - cell viability counter screen (AID 1259382; active means well fitted curve in the direction sought with a large enough effect in the repeat runs; an effect the other way counts as inactive or inconclusive;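 further: HEK293T cells carrying ER-beta-UAS-bla reporter stimulated with estradiol; nearly all actives have a fitted effect of over 55% in size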). To be noted: ER-beta-UAS-bla HEK293T viability, CellTiter-Glo luminescence, 16 h; series mostly up to 92.4 µM. The method in brief: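 ER-beta-UAS-bla HEK293T cells in 2% charcoal-stripped FBS medium, treated with compound plus 1 nM 17-beta-estradiol for 16 h at 37C. Viability read by CellTiter-Glo luminescence after 30 min at room temperature in the same wells.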
Take `N[C@@H](Cc1c[nH]c2ccc(O)cc12)C(=O)O`: the Potency entry is “inactive”.

As for `COC(=O)C1CCC(C(=O)OC)CC1` (configuration not stated), the Potency result was “inactive”.

Regarding `CCCCCCCCCCCCCCCCCC(=O)OCC(O)CO` (configuration not stated), the Potency result is “inactive”.

As for `C/C=C/c1ccc(O)c(OC)c1`, the Potency entry is “inactive”.

Turning to `COC(=O)c1ccc(C=O)cc1`, the Potency result is “inactive”.

Take `CCCCOC(=O)CCCCCCCCC(=O)OCCCC`: the Potency result was “inactive”.

As for `O=C(O)CN(CC(=O)O)CC(=O)O`, the Potency entry is “inactive”.

As to `CCN1CCCC1=O`, the Potency result was “inactive”.

As to `O=C(O)CCCCC1CCSS1` (configuration not stated), the Potency result was “inactive”.

Turning to `COC1=CC(=O)C[C@@H](C)[C@]12Oc1c(Cl)c(OC)cc(OC)c1C2=O`, the Potency result is “inactive”.

With `NC(N)=NC(N)=NCCc1ccccc1`, the Potency entry is “inactive”.

Consider `COC(=O)c1ccc(O)cc1`, for which the Potency entry was “inactive”.

For the molecule `Oc1cccc(O)c1`, the Potency entry is “inactive”.

Regarding `CC1=NN(c2ccccc2)C(=O)C1`, the Potency entry was “inactive”.

For the molecule `CC(=O)CCC(C)C`, the Potency result was “inactive”.

`CC(=O)/C=C/C1=C(C)CCCC1(C)C`: the Potency entry was “inactive”.

For the molecule `CC(C)(C)NCC(O)c1ccc(O)c(CO)c1` (configuration not stated), the Potency entry is “inactive”.

In the case of `Cc1c(N(C)C)c(=O)n(-c2ccccc2)n1C`, the Potency entry is “inactive”.

`CC(=O)OC/C=C(C)/C=C/C=C(C)/C=C/C1=C(C)CCCC1(C)C`: the Potency result is “inactive”.

In the case of `Cc1cnc(NC(=O)C2=C(O)c3ccccc3S(=O)(=O)N2C)s1`, the Potency result is “inactive”.

`C[C@]12C=CC(=O)C=C1CC[C@@H]1[C@@H]2C(=O)C[C@@]2(C)[C@H]1CC[C@]2(O)C(=O)CO`: the Potency entry is “inactive”.

On to `CN(C)C=O`, for which the Potency entry was “inactive”.

For `Cc1cccc2ccccc12`, the Potency result is “inactive”.

For `C[C@]12C[C@H](O)[C@H]3[C@@H](CCC4=CC(=O)CC[C@@]43C)[C@@H]1CC[C@@H]2C(=O)CO`, the Potency entry was “inactive”.

Consider `CC(C)Cc1ccc(C(C)C(=O)O)cc1` (configuration not stated), for which the Potency result is “inactive”.

For `Cc1ccc(O)c(-n2nc3ccccc3n2)c1`, the Potency entry was “inactive”.

With `CC(C)(C)CC(C)(C)c1ccc(O)c(-n2nc3ccccc3n2)c1`, the Potency entry was “inactive”.

For `C=C(C)OC(C)=O`, the Potency result is “inactive”.

As to `OCCCc1ccccc1`, the Potency entry is “inactive”.

Consider `C=CCOC(=O)CC(C)C`, for which the Potency result was “inactive”.

In another assay the target is Estrogen receptor (Homo sapiens) (UniProt P03372). Briefly: qHTS assay to identify small molecule agonists of the estrogen receptor alpha (ER-alpha) signaling pathway in the presence of an antagonist (AID 1259383). Further: nearly all actives have a fitted effect of over 15% in size. Further: potency means the concentration at half of the fitted maximal effect. To be noted: VM7Luc4E2 cells, ERE-luciferase, +ICI-182,780, 22 h; series mostly up to 92.4 µM. The method in brief:
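VM7Luc4E2 cells express endogenous full-length ER-alpha with an ERE-luciferase reporter and were hormone-deprived for 5 days. Compounds at 15 concentrations were added with 10.0nM ICI-182,780 for 22hr at 37C. Luminescence was read with ONE-Glo.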
Take `N[C@@H](Cc1c[nH]c2ccc(O)cc12)C(=O)O`: the Potency result is “inactive”.

In the case of `COC(=O)C1CCC(C(=O)OC)CC1` (configuration not stated), the Potency result was “inactive”.

Consider `CCCCCCCCCCCCCCCCCC(=O)OCC(O)CO` (configuration not stated), for which the Potency result was “inactive”.

Regarding `C/C=C/c1ccc(O)c(OC)c1`, the Potency entry was “inactive”.

`COC(=O)c1ccc(C=O)cc1`: the Potency entry was “inactive”.

Regarding `CCCCOC(=O)CCCCCCCCC(=O)OCCCC`, the Potency result was “inactive”.

`O=C(O)CN(CC(=O)O)CC(=O)O`: the Potency entry was “inactive”.

`CCN1CCCC1=O`: the Potency entry was “inactive”.

Regarding `O=C(O)CCCCC1CCSS1` (configuration not stated), the Potency entry is “inactive”.

In the case of `COC1=CC(=O)C[C@@H](C)[C@]12Oc1c(Cl)c(OC)cc(OC)c1C2=O`, the Potency result is “inactive”.

For `NC(N)=NC(N)=NCCc1ccccc1`, the Potency entry was “inactive”.

As for `COC(=O)c1ccc(O)cc1`, the Potency result is “inactive”.

Turning to `Oc1cccc(O)c1`, the Potency entry is “inactive”.

Regarding `CC1=NN(c2ccccc2)C(=O)C1`, the Potency result was “inactive”.

For `CC(=O)CCC(C)C`, the Potency result was “inactive”.

For the molecule `CC(=O)/C=C/C1=C(C)CCCC1(C)C`, the Potency result is “inactive”.

`CC(C)(C)NCC(O)c1ccc(O)c(CO)c1` (configuration not stated): the Potency entry was “inactive”.

Consider `Cc1c(N(C)C)c(=O)n(-c2ccccc2)n1C`, for which the Potency entry was “inactive”.

`CC(=O)OC/C=C(C)/C=C/C=C(C)/C=C/C1=C(C)CCCC1(C)C`: the Potency result is “inactive”.

Consider `Cc1cnc(NC(=O)C2=C(O)c3ccccc3S(=O)(=O)N2C)s1`, for which the Potency result was “inactive”.

On to `C[C@]12C=CC(=O)C=C1CC[C@@H]1[C@@H]2C(=O)C[C@@]2(C)[C@H]1CC[C@]2(O)C(=O)CO`, for which the Potency entry was “inactive”.

`CN(C)C=O`: the Potency entry was “inactive”.

On to `Cc1cccc2ccccc12`, for which the Potency result was “inactive”.

As for `C[C@]12C[C@H](O)[C@H]3[C@@H](CCC4=CC(=O)CC[C@@]43C)[C@@H]1CC[C@@H]2C(=O)CO`, the Potency entry is “inactive”.

As to `CC(C)Cc1ccc(C(C)C(=O)O)cc1` (configuration not stated), the Potency result is “inactive”.

Take `Cc1ccc(O)c(-n2nc3ccccc3n2)c1`: the Potency result was “inactive and 1.54 µM (active)”.

Consider `CC(C)(C)CC(C)(C)c1ccc(O)c(-n2nc3ccccc3n2)c1`, for which the Potency result was “inactive”.

On to `C=C(C)OC(C)=O`, for which the Potency result is “inactive”.

With `OCCCc1ccccc1`, the Potency entry was “inactive”.

As for `C=CCOC(=O)CC(C)C`, the Potency entry is “inactive”.

System in the next assay: not listed separately
In words: qHTS assay to identify small molecule agonists or antagonists of the thyroid stimulating hormone receptor (TSHR) signaling pathway - wild type cell line counter screen (AID 1259384). Further: potency means the concentration at half of the fitted maximal effect. To be noted: HEK293 wild type, cAMP HTRF counter-screen; series mostly up to 92.4 µM. The method in brief: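 Counter screen in untransfected Hek293: compounds (15-point titration, triplicate) plus phosphodiesterase inhibitor Ro20-1724 added after 18 h plating; 30 min RT. Intracellular cAMP via competitive d2/cryptate immunoassay, 1 h incubation.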
As to `N[C@@H](Cc1c[nH]c2ccc(O)cc12)C(=O)O`, the Potency result was “inactive”.

`COC(=O)C1CCC(C(=O)OC)CC1` (configuration not stated): the Potency entry was “inactive”.

On to `CCCCCCCCCCCCCCCCCC(=O)OCC(O)CO` (configuration not stated), for which the Potency result is “inactive”.

In the case of `C/C=C/c1ccc(O)c(OC)c1`, the Potency result is “inactive”.

As to `CCCCOC(=O)CCCCCCCCC(=O)OCCCC`, the Potency entry is “inactive”.

In the case of `O=C(O)CN(CC(=O)O)CC(=O)O`, the Potency result is “inactive”.

In the case of `CCN1CCCC1=O`, the Potency result is “inactive”.

In the case of `O=C(O)CCCCC1CCSS1` (configuration not stated), the Potency result was “inactive”.

On to `COC1=CC(=O)C[C@@H](C)[C@]12Oc1c(Cl)c(OC)cc(OC)c1C2=O`, for which the Potency result is “inactive”.

Consider `NC(N)=NC(N)=NCCc1ccccc1`, for which the Potency result was “inactive”.

On to `COC(=O)c1ccc(O)cc1`, for which the Potency entry was “inactive”.

In the case of `Oc1cccc(O)c1`, the Potency result is “inactive”.

For `CC1=NN(c2ccccc2)C(=O)C1`, the Potency result was “inactive”.

Turning to `CC(=O)CCC(C)C`, the Potency entry is “inactive”.

With `CC(C)(C)NCC(O)c1ccc(O)c(CO)c1` (configuration not stated), the Potency was 15.8 nM (active) and 37.6 nM (active).

With `Cc1c(N(C)C)c(=O)n(-c2ccccc2)n1C`, the Potency entry is “inactive”.

Regarding `CC(=O)OC/C=C(C)/C=C/C=C(C)/C=C/C1=C(C)CCCC1(C)C`, the Potency entry was “inactive”.

With `C[C@]12C=CC(=O)C=C1CC[C@@H]1[C@@H]2C(=O)C[C@@]2(C)[C@H]1CC[C@]2(O)C(=O)CO`, the Potency entry is “inactive”.

In the case of `CN(C)C=O`, the Potency entry was “inactive”.

As for `Cc1cccc2ccccc12`, the Potency entry is “inactive”.

In the case of `C[C@]12C[C@H](O)[C@H]3[C@@H](CCC4=CC(=O)CC[C@@]43C)[C@@H]1CC[C@@H]2C(=O)CO`, the Potency result was “inactive”.

`CC(C)Cc1ccc(C(C)C(=O)O)cc1` (configuration not stated): the Potency result is “inactive”.

Turning to `Cc1ccc(O)c(-n2nc3ccccc3n2)c1`, the Potency result is “inactive”.

Turning to `CC(C)(C)CC(C)(C)c1ccc(O)c(-n2nc3ccccc3n2)c1`, the Potency result was “inactive”.

`C=C(C)OC(C)=O`: the Potency entry is “inactive”.

Turning to `OCCCc1ccccc1`, the Potency entry is “inactive”.

On to `C=CCOC(=O)CC(C)C`, for which the Potency entry was “inactive”.
